Data on 98 compounds can be found in PubChem BioAssay AID1850 (Southern Research Specialized Biocontainment Screening …, 2009).

Values joined by “and” are separate entries in the source; they are usually repeats but may differ in a detail not shown here. Equal values may be shown once. Hit rate of the full screen: of about 310,000 compounds, about 1,000 (0.32%) were called active. These entries were drawn from the full list. Potency and affinity values are given separately. A number with no mark means an inactive call. The rule behind the calls is not given here.

The experiment can be described thus: Inhibition of PhoP regulon, Salmonella typhi GFP reporter cells, confirmation, 4 h (AID 1850).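 Note: 0% = induced wells with vehicle and 100% = uninduced wells.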 Conditions: Salmonella Typhi PhoP-promoter GFP reporter, fluorescence, at 50 µM, active compounds read high.
By inhibition is commonly meant the drop in the measured response relative to a control, in per cent. Consider `CCOc1ccc(-c2noc(CCC(=O)NC3CCCCC3)n2)cc1OC`, for which the inhibition was -7.76%.
With `NNc1nc(Nc2ccccc2)nc(Nc2ccccc2)n1`, the inhibition was -2.45%.
The value for `COc1cc2nc(Nc3cccc(F)c3)nc(N)c2cc1OC` was -16.8%.
The same measure for `Fc1cccc(Nc2nc(Cl)nc(Cl)n2)c1`: -6.69%.
`COc1ccc(C)cc1Nc1nc(N)c2ccccc2n1`: the inhibition was 2.42%.
The value for `CC(=O)c1ccc(OCC(O)CN2CCN(c3ccc(F)cc3)CC2)cc1` (stereo not drawn) was 9.79%; that for `C[C@H]1CN=C(N(C)C)N1CCCC1CCCCC1` was -3.79%; that for `O=C(CCN1CCOCC1)c1ccc(Cl)cc1` was 5.47%.
The value for `CCOC(=O)N1CCN(CCC(=O)c2ccc(OC)cc2)CC1` was 19.1%.
The value for `CCOC(=O)N1CCN(CCC(=O)Nc2cccc(Br)c2)CC1` was -10.1% and 1.14%.
For the compound `CCOC(=O)N1CCN(CCC(=O)Nc2ccc(Br)cc2)CC1`, the inhibition is -11.9%.
In the case of `CCOC(=O)n1cc(-c2cnc(CNC(=O)C(C)(c3ccccc3)c3ccccc3)o2)c2ccccc21`, the inhibition is -3.78%.
Regarding `Cc1ccc(C(=O)NCC(=O)Nc2cccc(C(F)(F)F)c2)cc1`, the inhibition is 7%.
The value for `CCCN1CCN(CCCNC(=S)Nc2ccc3nc(N4CCN(CC)CC4)cc(C)c3c2)CC1` was 2.52%; that for `Cn1cc(P(=S)(N2CCOCC2)N2CCOCC2)cc1P(=S)(N1CCOCC1)N1CCOCC1` was -5.57%; that for `CN(C)S(=O)(=O)c1ccc(S(=O)(=O)N(CC(=O)Nc2ccccc2)CC2CCCO2)cc1` (stereo not drawn) was 9.84%.
The same measure for `CC1CCCN(C(=O)COC(=O)Cc2c(F)cccc2Cl)C1` (stereo not drawn): 8.14%; for `C[N+]1(C)CCC(=C2c3ccccc3CC(=O)c3sccc32)CC1`: -5.91%; for `CN1CCC(=C2c3ccccc3CC(=O)c3sccc32)CC1`: -11.1% and 6.89% and 11.9%.
As to `Clc1ccc2c(c1)CCc1cccnc1C2=C1CCNCC1`, the inhibition was 9.72%.
As to `CN1CCC(=C2c3ccccc3CCc3sccc32)CC1`, the inhibition was 4.53%.
Turning to `COc1ccccc1CNC(=O)c1ccc(N2CCOCC2)c([N+](=O)[O-])c1`, the inhibition is 3.84%.
As to `O=C(O)c1ccccc1C(=O)Nc1ccc(Oc2ccc3ccccc3c2)cc1`, the inhibition is -5.98%.
The value for `O=S(=O)(Nc1ccc(-n2cnnn2)cc1)c1ccc(F)c(F)c1F` was -6.29%; that for `COc1ccc2nc(C)cc(NCCN3CCOCC3)c2c1` was 3.31%; that for `Cc1cc(NCCN2CCOCC2)c2ccc3ccccc3c2n1` was 0.49%.
For the compound `CN1CCN(c2nc(-c3ccc(Cl)c(Cl)c3)nc3ccccc23)CC1`, the inhibition was -3.79%.
The value for `CN1CCN(C2=Cc3ccc(Cl)cc3Sc3ccc(F)cc32)CC1` was 2.54%; that for `CN1CCN(c2ccc(Cl)cc2N)CC1` was 5.42%.
For the compound `CN1CCN(C2=Nc3cc(F)ccc3Cc3ccccc32)CC1`, the inhibition is 10.2%.
Take `CN1CCN(C2=Cc3ccccc3Sc3cc(F)c(F)cc32)CC1`: the inhibition is 56.3%.
The value for `CN1CCN(c2ccc(F)cc2N)CC1` was -23.4%.
The same measure for `COc1ccc(N(CC(=O)Nc2ccc(C(C)C)cc2)S(=O)(=O)c2c(C)noc2C)cc1`: -9.48%; for `COc1ccccc1NC(=O)CSc1nnc(Cc2ccccc2)o1`: -0.38%.
Take `CCC(=O)OC1(Cc2ccc(CC)cc2)CC(C)N(C)CC1C` (stereo not drawn): the inhibition was -0.84%.
In the case of `CCOC(=O)C1(CCOC)CCN(Cc2ccncc2)CC1`, the inhibition was -5.83%.
As for `Oc1c(CN2CCCCC2)cc(COCc2ccccc2)c2cccnc12`, the inhibition was -6.03%.
The value for `COc1ccc(CN2CCN(C)CC2)cc1OCc1ccccc1` was 0.01%; that for `O=C(Oc1c(CN2CCOCC2)cc(Cl)c2cccnc12)c1ccccc1` was 9.08%.
The value for `Oc1c(CN2CCOCC2)cc(-c2ccccc2)cc1CN1CCOCC1` was 9.41%; that for `Cc1cccc(OCC(=O)Nc2nnc(-c3ccco3)s2)c1` was 5.97%; that for `CCOc1ccc2nc(N3CCCC(C(=O)NCCCN4CCCCC4)C3)sc2c1` (stereo not drawn) was 6.31%.
The same measure for `CCN(CC(N)=O)S(=O)(=O)c1ccc(Br)cc1`: 4.08%.
`N=c1n(CCN2CCCCC2)c2ccccc2n1CC(O)c1cccc(Br)c1` (stereo not drawn): the inhibition was 2.9%.
The same measure for `CCCn1c(=N)n(CC(=O)c2ccc(Cl)c(Cl)c2)c2ccccc21`: -5.11%; for `N=c1n(CCN2CCCC2)c2ccccc2n1CC(O)c1ccc(Cl)c(Cl)c1` (stereo not drawn): 27.1%; for `N=c1n(CCN2CCOCC2)c2ccccc2n1CC(=O)c1ccc(Cl)c(Cl)c1`: 20.6%.
The value for `CC1=NN(c2nc(C)cc(C)n2)C(=O)C1CCC(C)C` (stereo not drawn) was 2.35%.
The value for `Cc1cc(C)nc(NC(=O)c2cccs2)c1` was -2.29%; that for `Cc1cccc(NS(=O)(=O)c2c(C)nc3scc(C)n3c2=O)c1` was -24.5%.
Consider `COC(=O)C1CSC(C(=O)OC)N1C(=O)CN1CC(C)OC(C)C1` (stereo not drawn), for which the inhibition is -2.04%.
`O=c1ccn([C@@H]2O[C@H](CO)[C@@H](O)[C@H]2O)c(=O)[nH]1`: the inhibition was -0.0767%.
As for `O=c1[nH]c(=O)n(C2OC(CO)C(O)C2O)cc1Br` (stereo not drawn), the inhibition was -19.2%.
With `Cc1cc(C)nc(CCNC(=O)c2cc(COc3c(C)cccc3C)on2)n1`, the inhibition is -3.31%.
The same measure for `CC(C)Oc1ccc(C(=O)NCC(=O)OCC(=O)N(C)Cc2cccs2)cc1`: 2.06%.
In the case of `CCn1c(C)cc(C)c(C#N)c1=O`, the inhibition was 7.92%.
For `CCN(CC)CCn1c(=N)n(CC(O)COc2ccccc2)c2ccccc21` (stereo not drawn), the inhibition was 15.1%.
The value for `N=c1n(CCN2CCCCC2)c2ccccc2n1CC(O)COc1ccccc1` (stereo not drawn) was 28%; that for `CCCCn1c(=N)n(CC(O)COc2cccc(C)c2)c2ccccc21` (stereo not drawn) was 9.29%; that for `Cc1ccc(OCC(O)Cn2c(=N)n(CCN3CCOCC3)c3ccccc32)cc1` (stereo not drawn) was 14%.
With `COc1ccc(OCC(O)Cn2c(=N)n(CCN3CCCCC3)c3ccccc32)cc1` (stereo not drawn), the inhibition was 20.8%.
On to `CCCn1c(=N)n(CC(O)COc2cccc(C)c2)c2ccccc21` (stereo not drawn), for which the inhibition is 3.8%.
Regarding `Cc1ccc(SCC(=O)OCC(=O)NCCC2=CCCCC2)cc1`, the inhibition was 9.93%.
On to `O=C(O)CNC(=O)C1COc2ccccc2O1` (stereo not drawn), for which the inhibition was 8.95%.
Regarding `COCCCn1c(C23CC4CC(CC(C4)C2)C3)n[nH]c1=S`, the inhibition was -6.32%.
The same measure for `Fc1ccc(CCNCc2ccc(Br)cc2)cc1`: -3.63%; for `C1N2CN3CN1CN(C2)C3`: -6.24%; for `O=C(CSc1nnnn1C1CCCC1)N1CCCc2ccccc21`: 11.7%.
Consider `COc1ccccc1OCCC(=O)OCC(=O)c1[nH]c(C)c(C(C)=O)c1C`, for which the inhibition is 10.1%.
Turning to `O=C(NCN1CCN(c2ccccc2F)CC1)c1ccccc1`, the inhibition is 0.63%.
The value for `C/C(=N\NC(=O)C1CC1)c1ccc(Cl)c(Cl)c1` was 5.7%; that for `NCC(=O)c1cccc2ccc[n+]([O-])c12` was -7.72%; that for `C[n+]1cccc2c(Br)ccc([O-])c21` was 4.86%.
Take `O=C(CSc1n[nH]c(=O)[nH]c1=O)c1ccccc1[N+](=O)[O-]`: the inhibition is -3.6%.
The value for `CCN(Cc1cc2ccccc2[nH]c1=O)C(=O)c1cccnc1` was 1.33%; that for `COc1ccc(C2(CNC(=O)/C=C\c3ccco3)CCCC2)cc1OC` was -2.04%.
Take `CC(C)(C)c1ccc(C(=O)NC(=S)NNC(=O)COc2ccccc2)cc1`: the inhibition was -4.42%.
The value for `Cc1ccccc1C(=O)NNC(=S)NC(=O)c1ccccc1` was -2%.
The same measure for `COC(=O)c1ccccc1NC(=S)NC(=O)COc1ccccc1`: 10.9%.
The value for `O=C(COc1ccccc1)NNC(=S)NC(=O)c1ccccc1` was 12.9%; that for `CCc1ccc(NC(=S)Nn2cnnc2)cc1` was 3.78%; that for `CCn1cc(C(=O)c2ccccc2)c2ccccc21` was -2.86%.
Turning to `COc1ccc(/C=C/C(=O)Nc2ccc(-c3nnc4n3CCCCC4)cc2)c(OC)c1`, the inhibition is 5.23%.
The same measure for `CC(=O)OC(C(=O)NCc1ccco1)c1ccncc1` (stereo not drawn): -8.42%; for `Cc1c(CCOC(=O)CC23CC4CC(CC(C4)C2)C3)sc[n+]1CC(=O)c1ccc(Br)cc1`: -0.11%; for `Cc1c(CCOC(=O)c2ccccc2)sc[n+]1CC(=O)c1ccc(Br)cc1`: -8.05%.
The same measure for `O=C(Nc1nc(-c2cccc([N+](=O)[O-])c2)cs1)c1cccc([N+](=O)[O-])c1C(=O)O`: 5.24%; for `O=C(NC1CCCCCCC1)C1CCN(S(=O)(=O)N2CCCC2)CC1`: 11%; for `O=C(CSc1nc2ccccc2[nH]1)Nc1ccccc1F`: -4.68%.
Regarding `O=C(CSc1nc2ccccc2[nH]1)Nc1ccc(F)cc1`, the inhibition was 0.68%.
The same measure for `Cc1ccc(NS(=O)(=O)c2ccc3c(c2)NC(=O)CCS3)c(Br)c1`: 1.1%; for `NC(=O)/C=C/C(=O)Nc1ccc(Cl)cc1`: 5%.
The value for `COc1ccc(/C=C/C(=O)NC(=S)NNC(=O)c2cccnc2)cc1` was -4.83%; that for `O=C(/C=C/c1ccccc1)NC(=S)NNC(=O)c1cccnc1` was 4.06%; that for `CC(C)NC(=S)NC(=O)/C=C/c1ccc(F)cc1` was -3.22%.
`O=C(/C=C/c1ccc(F)cc1)NC(=S)NC1CCCCC1`: the inhibition was 2.79%.
The value for `CC(/C=C/c1ccccc1)=N/NC(=O)c1cnccn1` was 1.54%; that for `COc1ccc(/C=C/C(=O)NC(=S)NNC(=O)c2cc(OC)c(OC)c(OC)c2)cc1` was 4.25%.
